# Tests used:
# Test in all cases: yeast three-hybrid, YBZ-1, SC-Leu-His + 0.5 mM 3-AT, 4 days
# Conditions in all cases: tags: N-Gal4 AD-HA kept; label: inside an RPR1-promoter hybrid RNA with tandem MS2 sites; ssRNA
# [1] = molecular target: T1, PUM1 PUF domain R6-AFR (Homo sapiens, UniProt Q14671 828-1176, N1043A;Y1044F;Q1047R)
# T1 sequence: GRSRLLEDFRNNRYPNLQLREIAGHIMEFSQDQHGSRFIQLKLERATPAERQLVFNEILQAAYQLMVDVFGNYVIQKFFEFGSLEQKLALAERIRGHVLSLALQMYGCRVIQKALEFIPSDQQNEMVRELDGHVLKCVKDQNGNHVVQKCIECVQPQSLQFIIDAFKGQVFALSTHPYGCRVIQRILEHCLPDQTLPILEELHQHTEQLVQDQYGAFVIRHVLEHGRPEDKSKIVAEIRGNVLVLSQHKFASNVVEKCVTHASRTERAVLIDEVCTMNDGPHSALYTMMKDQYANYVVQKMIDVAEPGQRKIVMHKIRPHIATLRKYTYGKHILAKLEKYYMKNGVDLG
# In short: (§1)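 The interaction score is the log change in variant frequency from input to selection. Scores were computed in log2 with a pseudocount of 1 for absent variants, using Illumina sequencing of PCR-amplified repeat regions. The input came from four days on SC-Leu and the selection from four days on SC-Leu-His + 0.5 mM 3-AT. The cells were strain YBZ-1 (LexA–MS2 coat fusion, HIS3 reporter) co-expressing Pumilio-1 PUF domain libraries and matching RNA elements from a centromeric plasmid.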
# [2] = molecular target: PUM1 PUF domain R7-RER (Homo sapiens, UniProt Q14671 828-1176, S1079R;N1080E;E1083R)
# In short: as §1
# [3] = molecular target: PUM1 PUF domain R5-RRI (Homo sapiens, UniProt Q14671 828-1176, C1007R;Q1011I)
# PUM1 PUF domain R5-RRI, sequence (Q14671 828-1176 C1007R/Q1011I): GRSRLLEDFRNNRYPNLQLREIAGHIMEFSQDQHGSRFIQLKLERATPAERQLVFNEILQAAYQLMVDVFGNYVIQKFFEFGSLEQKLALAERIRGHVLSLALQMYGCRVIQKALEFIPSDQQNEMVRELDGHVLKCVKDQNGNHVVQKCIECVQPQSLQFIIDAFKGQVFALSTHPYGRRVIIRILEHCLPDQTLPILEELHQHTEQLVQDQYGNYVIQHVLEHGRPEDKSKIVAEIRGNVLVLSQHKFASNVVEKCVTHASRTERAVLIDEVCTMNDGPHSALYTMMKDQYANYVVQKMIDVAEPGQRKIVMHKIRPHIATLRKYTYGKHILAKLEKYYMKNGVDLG
# In short: as §1
# [4] = molecular target: PUM1 PUF domain R5-RNL (Homo sapiens, UniProt Q14671 828-1176, C1007R;R1008N;Q1011L)
# In short: as §1
# [5] = molecular target: PUM1 PUF domain R1-KTY (Homo sapiens, UniProt Q14671 828-1176, S863K;R864T;Q867Y)
# In short: as §1
# [6] = molecular target: PUM1 PUF domain R1-RRQ (Homo sapiens, UniProt Q14671 828-1176, S863R)
# PUM1 PUF domain R1-RRQ, sequence (Q14671 828-1176 S863R): as the sequence (Q14671 828-1176 C1007R/Q1011I) above, with S36R, R180C, I184Q counted along it
# In short: as §1
# [7] = molecular target: PUM1 PUF domain R4-DHV (Homo sapiens, UniProt Q14671 828-1176, N971D;Q975V)
# In short: as §1
# [8] = molecular target: PUM1 PUF domain R4-WSS (Homo sapiens, UniProt Q14671 828-1176, N971W;H972S;Q975S)
# PUM1 PUF domain R4-WSS, sequence (Q14671 828-1176 N971W/H972S/Q975S): as the sequence (Q14671 828-1176 C1007R/Q1011I) above, with N144W, H145S, Q148S, R180C, I184Q counted along it
# In short: as §1
# [9] = molecular target: PUM1 PUF domain R4-ANT (Homo sapiens, UniProt Q14671 828-1176, N971A;H972N;Q975T)
# In short: as §1
sequence,measurement,setting,value
GGCUAGAACUAGUGGAUCCCCCGGCGCCCGGCGGCUCGAGCCCGGGUAAGUGCAAAUAGUCUGCAUGCCGCCGGGCGCCAUGCCUGCAGGUCGACUCUAGAAAACAUG,binding signal,[1],4.86 log2 enrichment (interaction score)
GGCUAGAACUAGUGGAUCCCCCGGCGCCCGGCGGCUCGAGCCCGGGUAAGUUUAAAUAGUCUGCAUGCCGCCGGGCGCCAUGCCUGCAGGUCGACUCUAGAAAACAUG,binding signal,[2],4.54 log2 enrichment (interaction score)
GGCUAGAACUAGUGGAUCCCCCGGCGCCCGGCGGCUCGAGCCCGGGUAAGUGUCAAUAGUCUGCAUGCCGCCGGGCGCCAUGCCUGCAGGUCGACUCUAGAAAACAUG,binding signal,[3],3.62 log2 enrichment (interaction score)
same,binding signal,[4],2.83 log2 enrichment (interaction score)
GGCUAGAACUAGUGGAUCCCCCGGCGCCCGGCGGCUCGAGCCCGGGUAAGUGUAAAUUGUCUGCAUGCCGCCGGGCGCCAUGCCUGCAGGUCGACUCUAGAAAACAUG,binding signal,[5],3.93 log2 enrichment (interaction score)
same,binding signal,[6],4.29 log2 enrichment (interaction score)
GGCUAGAACUAGUGGAUCCCCCGGCGCCCGGCGGCUCGAGCCCGGGUAAGUGUAUAUAGUCUGCAUGCCGCCGGGCGCCAUGCCUGCAGGUCGACUCUAGAAAACAUG,binding signal,[7],6.27 log2 enrichment (interaction score)
same,binding signal,[8],4.4 log2 enrichment (interaction score)
same,binding signal,[9],2.52 log2 enrichment (interaction score)
